Screening data deposited in PubChem by National Center for Advancing Translational Sciences (NCATS).
An excerpt weighted towards active compounds, which were near 8.8% of everything screened.
HPGD block: blocks human HPGD enzyme activity | 150,000 tested, 4.3% active | Potency, µM, usual class: inhibitors | P15428 | purified HPGD, NADH fluorescence kinetic, PGE2 substrate; active means well fitted inhibition curve with a large enough effect, not every such curve was filed as active; inconclusive means small, poorly fitted or top-dose-only effect, or another doubt; inactive means no such curve, though single readings can be large or run the other way
Target sequence (P15428 whole entry, looked up): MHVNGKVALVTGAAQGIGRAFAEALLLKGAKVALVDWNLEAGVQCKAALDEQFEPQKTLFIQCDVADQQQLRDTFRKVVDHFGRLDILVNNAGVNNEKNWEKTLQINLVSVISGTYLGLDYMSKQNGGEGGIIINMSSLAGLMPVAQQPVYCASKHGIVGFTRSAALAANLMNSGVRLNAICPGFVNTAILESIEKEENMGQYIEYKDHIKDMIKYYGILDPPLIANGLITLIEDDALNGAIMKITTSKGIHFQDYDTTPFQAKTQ
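20 nM HPGD preincubated 15 min at room temperature with compound in 50 mM Tris-HCl pH 8, 0.01% Tween 20. Started with 1 mM NAD+ and 30 uM prostaglandin E2; NADH fluorescence (360/450 nm) read 5 times over 30-s intervals, last minus first.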
HttQ103 aggreg: reduces HttQ103-GFP aggregates in PC12 cells. PC12 HttQ103-GFP aggregates, Acumen cytometry, 40 h. Potency, µM (series often up to 46.1 µM), actives largely listed as inhibitors. 220,000 tested, 1.1% active. AID 1688; further: nearly all actives have a fitted effect of over 60% in size
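Steps: seed 1500 PC12 HTTQ103-GFP cells/well; add tebufenozide, 100 nM final; add compound titration; add ATPLite reagent; quantify GFP aggregates by laser scanning cytometry.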
HTT ATP protect: protects HTT-Q103 PC12 cells, measured by ATP. PC12 HTT-Q103 induced, cytoprotection, ATP luminescence, 40 h. Potency, µM (titrated, usually from 56.4 µM), most hits filed as activators. AID 1471. 230,000 tested, 0.14% active; further: nearly all actives have a fitted effect of over 45% in size
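PC12 cells stably carrying ecdysone-inducible Htt exon 1 (Q103)–GFP were induced with 100 nM tebufenozide (final) alongside library compounds in a dose series. Cytoprotection was scored as retained ATP by ATPlite luminescence.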
LMNA splice mod: changes lamin A minigene splicing in HeLa cells | HeLa LMNA splicing GFP/RFP minigene ratio, 48 h | Potency, µM (top dose mostly 46.1 µM), usual class: inhibitors | 200,000 tested, 0.01% active; active means well fitted inhibition curve with a large enough effect in the signal ratio, with a control signal flat, not every such curve was filed as active; inconclusive means small, poorly fitted or top-dose-only effect, or effect the other way, or a change in a side signal; the % refers to the signal ratio
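Read-out is the ratio of GFP to DsRed2 object intensity, acquired by 488 nm laser-scanning cytometry on HeLa lamin A-EGFP minigene reporter cells. Compound incubation 48 hrs at 37 °C in Opti-MEM with 2% FBS; DMSO 0.5% final.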
ALDH1A1 block: blocks purified human ALDH1A1 activity; P00352; Purified ALDH1A1, NADH fluorescence, propionaldehyde substrate; Potency, µM (top dose mostly 75.3 µM), hits mostly inhibitors; 220,000 tested, 7.3% active; AID 1030; active means well fitted inhibition curve with a large enough effect, not every such curve was filed as active; inconclusive means small, poorly fitted or top-dose-only effect, or another doubt; inactive means no such curve, though single readings can be large or run the other way
Large screens that a line does not name were inactive. Unless noted, the call rests on the fitted dose curve; in most records, active means well fitted curve in the direction sought with a large enough effect; inconclusive means small, poorly fitted or top-dose-only effect, or another doubt; inactive means no such curve, though single readings can be large; an effect the other way counts as inactive or inconclusive.

Cc1nc2oc(C(=O)c3ccc(Br)cc3)c(N)c2c2c1COC(C)(C)C2	ALDH1A1 block inconclusive (no result: HPGD block)
Cc1ccc(S(N)(=O)=O)cc1NC(=O)/C=C/c1ccc2c(c1)OCO2	none (no result: HPGD block, LMNA splice mod)
Cc1ccccc1Cn1c(O)c(N=NC(=S)Nc2ccccc2F)c2ccccc21	HttQ103 aggreg inconclusive, LMNA splice mod inconclusive, ALDH1A1 block 32µM (no result: HPGD block)
CCOc1ccc(-n2nc3c(SCCN4CCCC4)nnc(C)c3c2C)cc1	HttQ103 aggreg inconclusive
CCNC(=S)N=Nc1c(O)n(Cc2ccc(Cl)cc2)c2ccccc12	LMNA splice mod inconclusive, ALDH1A1 block 3.5µM
CCCCCCN(C(=O)CCCCCN1C(=O)NC(c2ccc(-c3ccccc3)cc2)C(C(=O)OCc2ccccc2)=C1C)C(C(=O)NCCCC)c1ccc(OCC(=O)OC)c(C(=O)OC)c1 (configuration not stated)	none (no result: HPGD block, LMNA splice mod, ALDH1A1 block)
O=c1c2c3c(sc2nc2n1CCC2)CCC3	none
CCCCNC(=S)N(C)N=C1CCC(c2ccccc2)CC1 (configuration not stated)	LMNA splice mod inconclusive, ALDH1A1 block 0.63µM (no result: HPGD block)
C/C(Cn1nnc([N+](=O)[O-])n1)=N\NC(=O)c1ccc(Cl)c(Cl)c1	HttQ103 aggreg inconclusive, LMNA splice mod inconclusive, ALDH1A1 block 28µM
Cc1cc(/C=C2\NC(=O)NC2=O)c(C)n1-c1ccc(N2CCOCC2)cc1	ALDH1A1 block 25µM (no result: HPGD block, LMNA splice mod)
Cc1cccc2sc(NC(=O)[C@H](C)N3C(=O)C4CC=CCC4C3=O)nc12 (some centres not stated)	ALDH1A1 block 14µM (no result: HPGD block, LMNA splice mod)
COc1ccccc1C(=O)Nc1cccc(C(=O)OCc2cc(=O)n3c4c(sc3n2)CCCC4)c1	none (no result: HPGD block, HttQ103 aggreg, HTT ATP protect, ALDH1A1 block)
O=C(Nc1ccccc1)c1ccc(Cc2nc3ccccc3[nH]2)cc1	none (no result: HttQ103 aggreg, HTT ATP protect, LMNA splice mod)
CCCC1CC(C)(C(=O)CSc2n[nH]c(-c3ccccc3)n2)OC1=O (configuration not stated)	ALDH1A1 block 10µM
COC(=O)c1cc(-c2ccc3ccccc3c2)[nH]c(=O)c1C#N	HPGD block inconclusive, ALDH1A1 block inconclusive (no result: HttQ103 aggreg, LMNA splice mod)
CC(C)(C)c1ccc(S(=O)(=O)NCCc2ccncc2)cc1	HttQ103 aggreg 22.4µM, LMNA splice mod inconclusive, ALDH1A1 block inconclusive
CN(C)/C=C/C(=O)c1ccc(Cl)cc1	HPGD block 18µM
COc1cccc(CNC(=O)C(=O)NCC2CCCO2)c1 (configuration not stated)	none
Cc1ccc(-c2csc3ncnc(NCCN4CCOCC4)c23)cc1	LMNA splice mod inconclusive
COc1ccc(C)cc1NC(=O)C(OC(=O)C1CC1)c1ccccc1 (configuration not stated)	ALDH1A1 block 4µM (no result: HPGD block)
O=C(Oc1c(Cl)cc(Cl)c2cccnc12)N1CCCCC1	ALDH1A1 block inconclusive
COCCCNC(=O)c1nc2c(nnn2Cc2cc(C)ccc2C)c(=O)[nH]1	HPGD block 0.45µM
CCCCC/C=C\C/C=C\C/C=C\CCCCCCC(=O)NCCc1ccc(O)c(O)c1	none (no result: HttQ103 aggreg, LMNA splice mod)
O=C(Nc1cccc(Cl)c1)c1cc(S(=O)(=O)N2CCCc3ccccc32)ccc1F	none (no result: HPGD block, HttQ103 aggreg, HTT ATP protect, ALDH1A1 block)
COc1ccc(S(=O)(=O)Nc2ccc(S(=O)(=O)N3CCCC3)cc2)cc1	ALDH1A1 block 0.0891µM
Cc1ccc(S(=O)(=O)/N=S(\C)CC2CC2(Cl)Cl)cc1 (configuration not stated)	ALDH1A1 block 10µM
Cc1ccc(C(=O)N[C@H](C(=O)OCc2cc(=O)oc3cc(C)ccc23)C(C)C)cc1	none
COc1ccc(N2CCN(C(CNC(=O)CC(C)C)c3ccc4c(c3)OCO4)CC2)cc1 (configuration not stated)	none (no result: HPGD block, HttQ103 aggreg, HTT ATP protect, ALDH1A1 block)
Cc1cccc(-n2ncc3c(N4CCC(C)CC4)ncnc32)c1	HPGD block 28µM, ALDH1A1 block 14µM
CCOC(=O)C1CCCN(C(=O)c2cc(-c3ccccc3)on2)C1 (configuration not stated)	HPGD block 28.2µM
CCN1C(=O)[C@H]2[C@H]3[C@H](O)[C@H](O)C/C(=N/O[C@@H](C)c4cn([C@H](CO)Cc5ccccc5)nn4)[C@@H]3CC[C@@H]2C1=O	HTT ATP protect inconclusive (no result: HPGD block, HttQ103 aggreg, LMNA splice mod)
